Reference: PubChem BioAssay AID652217 (Sanford-Burnham Center for Chemical Genomics, 2013)
The whole screen tested about 1,800 compounds, of which about 240 (13%) were called active. These entries were drawn from the full list. Values without a mark were called inactive. Rule as the data show it: active = inhibition above about 40%; inactive = the rest.

molecular target: NEDD8-conjugating enzyme Ubc12 (Homo sapiens) + NEDD8-activating enzyme E1 regulatory subunit (Homo sapiens) (UniProt P61081+Q13564); assay: blockade of NEDD8 conjugation to cullin – biochemical, TR-FRET, single concentration, confirmation (AID 652217); conditions: TR-FRET cullin neddylation biochemical assay; at 25 µM; active compounds read high;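 also: neddylation substrate is the cullin 1 ring ligase complex with SKP2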
Sequence (P61081 whole entry, looked up): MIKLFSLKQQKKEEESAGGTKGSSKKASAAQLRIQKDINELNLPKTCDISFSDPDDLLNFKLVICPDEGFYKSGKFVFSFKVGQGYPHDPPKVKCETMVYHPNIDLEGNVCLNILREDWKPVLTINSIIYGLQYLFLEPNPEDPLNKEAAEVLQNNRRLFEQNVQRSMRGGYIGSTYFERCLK
Sequence (Q13564 whole entry, looked up): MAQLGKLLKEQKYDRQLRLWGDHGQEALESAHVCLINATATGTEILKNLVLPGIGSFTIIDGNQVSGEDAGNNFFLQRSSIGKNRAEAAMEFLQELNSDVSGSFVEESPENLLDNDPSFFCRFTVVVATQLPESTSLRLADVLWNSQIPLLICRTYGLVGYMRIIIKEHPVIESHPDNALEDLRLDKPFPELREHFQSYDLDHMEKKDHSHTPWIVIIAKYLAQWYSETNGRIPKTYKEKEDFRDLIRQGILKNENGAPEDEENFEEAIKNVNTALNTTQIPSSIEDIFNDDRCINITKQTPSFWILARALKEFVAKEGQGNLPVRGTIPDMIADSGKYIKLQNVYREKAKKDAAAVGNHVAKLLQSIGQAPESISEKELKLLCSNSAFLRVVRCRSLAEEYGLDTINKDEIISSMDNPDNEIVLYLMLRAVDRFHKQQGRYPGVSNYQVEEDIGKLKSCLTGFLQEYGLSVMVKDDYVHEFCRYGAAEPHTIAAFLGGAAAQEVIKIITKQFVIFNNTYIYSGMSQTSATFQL

| SMILES | inhibition |
| --- | --- |
| CS(=O)(=O)c1ccc2nc(NC(=O)c3ccc(Cl)nc3)sc2c1 | 66% (active) |
| CC(=O)Nc1cc(-c2ccc(N3CCN(C)CC3)cc2)cn2c(-c3ccc(F)cc3)cnc12 | 45.5% (active) |
| COc1ccc2oc(C(=O)NCC(Cc3ccccc3)N(C)C)c(C)c2c1 (stereo not given) | 39.6% |
| COc1cccc(C2CC(c3cccs3)=NN2C(=O)CSC2=NCCS2)c1OC (stereo not given) | -80.4% |
| C[C@H](O)[C@@H]1C(=O)N2CCc3c([nH]c4ccccc34)[C@@H]2C[C@@H]1N(C)C(=O)Nc1ccc(F)cc1 | 14.4% |
| O=C(O)c1ccc2c(=O)n3c(nc2c1)/C(=C/c1ccc(OC(F)F)cc1OC(F)F)CC3 | 43.2% (active) |
| O=C1c2cccc3cccc(c23)N1CN1CCN(c2ccccn2)CC1 | 28.8% |
| CCOc1ccc2nc(NCCNC(=O)C(C)(C)C)c(C)cc2c1 | 34.1% |
| CN(C)c1ccc(/C=N/Nc2cc(N3CCOCC3)nc(N3CCOCC3)n2)cc1 | 14.8% |
| Cc1noc(C)c1COc1ccc2ccc(=O)oc2c1 | 33.5% |
| Cc1ccc(-n2ncc3c(Nc4cccc(C(=O)O)c4)ncnc32)cc1 | 35.6% |
| C=CCn1c(COc2cccc3cccnc23)nnc1SCC(=O)OC | 36.7% |
| CC(=O)NNC(=O)c1csc(Cc2c(Cl)sc3ccc(Cl)cc23)n1 | -2.26% |
| Cc1noc(C)c1C(=O)OCC(=O)/C=C1\N(C)c2ccccc2C1(C)C | 22.3% |
| CCOC(=O)c1cnc2nc(SCc3ccccc3Cl)[nH]n2c1=O | 20% |
| COc1cc2cc(C(=O)N/N=C/c3cccc(OC)c3OC)[nH]c2cc1OC | 41.9% (active) |
| C=CCNC(=O)c1ccc2c3n(nc2c1)-c1ccc(C)cc1CO3 | 47.4% (active) |
| Cc1ccc2occ(/C=N/NC(=O)c3ccccc3C)c(=O)c2c1 | 24% |
| O=C(N/N=C/c1ccccc1O)C1CCCC1 | 38.7% |
| COc1cccc(C2c3[nH]c4ccccc4c3CCN2Cc2cccc(C)n2)c1 (stereo not given) | 26.3% |

| SMILES | inhibition |
| --- | --- |
| COc1ccc(Br)cc1/C=N/Nc1ccc(Cl)c(C(=O)O)c1 | 37.5% |
| Nc1nnnn1CC(=O)N/N=C/c1ccc(-c2cccc(Cl)c2)o1 | 22.7% |
| COc1ccc2[nH]c(C(=O)N/N=C/c3cc(OC)c(OC)c(OC)c3)cc2c1 | 49.6% (active) |
| O=C(Cn1cc(/C=N/NC(=O)c2cccc(C(F)(F)F)c2)c2ccccc21)Nc1ccc(F)cc1 | 20.1% |
| CCN1CCCC1CNc1ncnc2c1[nH]c1ccc(F)cc12 (stereo not given) | 31% |
| CCOc1ccc2[nH]c(=O)c(CN(Cc3nnnn3Cc3ccccc3)CC3CCCO3)cc2c1 (stereo not given) | 15.2% |
| CCN(CC)c1ccc(/C=N/NC(=O)CNC(=O)c2cccs2)cc1 | 54.1% (active) |
| O=C(c1ccc(Cl)cc1)N1N=C(c2ccccn2)CC1(O)C(F)(F)F (stereo not given) | 1.98% |
| CC(C(=O)NC1CCCCC1)N1C(=O)c2cccc3cccc1c23 (stereo not given) | 39.8% |
| CCOc1cc(/C=N/Nc2cc(C)nc3ccc(C)cc23)ccc1O | 40.1% (active) |
| CCN(/N=C/c1ccc(N(C)C)cc1)c1nc2ccccc2[nH]1 | 42.9% (active) |
| O=c1cc(CN2CCCCCCC2)c2c(ccc3ccccc32)o1 | 14.7% |
| COc1cccc(/C=C/C(=O)OCC(=O)N2CCCc3ccccc32)c1 | 38.8% |
| COC(=O)C1=CN(Cc2ccc(OC)cc2)C=C(C(=O)OC)C1c1ccc(O)c(OC)c1 | 33% |
| O=C(COc1ccccc1Cl)N1N=C(c2cccs2)CC1c1ccco1 (stereo not given) | 37.1% |
| CC(=O)Oc1c(C(=O)c2nnc(C)o2)c(=O)n(Cc2ccccc2)c2ccccc12 | 38.8% |
| CCOc1ccc2[nH]c(C(=O)N/N=C/c3cccc(OC)c3OC)cc2c1 | 44.6% (active) |
| O=C(/C=C/c1cn(-c2ccccc2)nc1-c1ccc2c(c1)OCCO2)NCCCN1CCOCC1 | 33.2% |
| NNC(=O)c1oc2nc(-c3ccccc3)cc(-c3ccco3)c2c1N | 14.3% |
| N#Cc1ccc(/C=C2\CCn3c2nc2cc(C(=O)O)ccc2c3=O)cc1 | 54.8% (active) |

| SMILES | inhibition |
| --- | --- |
| O=c1c2c(nc3cc(-c4cccc(Cl)c4)[nH]n13)CCCC2 | -10.4% |
| COc1cccc(Cn2cc(/C=N/NC(=O)c3cc(O)cc(O)c3)c3ccccc32)c1 | 41.7% (active) |
| Cc1ccc(C)c(NC(=O)NNC(=O)c2ccc3ccccc3c2O)c1 | 30.6% |
| CC(=O)Nc1nc(C)c(-c2csc(Nc3ccc(S(N)(=O)=O)cc3)n2)s1 | 79.2% (active) |
| O=C1NC(c2ccncc2)Nc2sc3c(c21)CCCC3 (stereo not given) | 39.4% |
| COc1ccc(N(CC(=O)N/N=C/c2cccc3c2OCCO3)S(=O)(=O)c2ccc(NC(C)=O)cc2)cc1 | 42.7% (active) |
| CC(=O)c1ccc(Nc2nc(C(N)c3ccccc3)cs2)cc1 (stereo not given) | 32.9% |
| Cc1ccc2cc(C#N)c(NCCNC(=S)NCCCN3CCOCC3)nc2c1 | 33.7% |
| COc1ccc(C2c3[nH]c4ccccc4c3CCN2CCCn2cccn2)cc1C (stereo not given) | 29.8% |
| c1ccc(-c2[nH]ncc2-c2nc3ccccc3[nH]2)cc1 | 34.5% |
| CCOc1cc(C(=O)Nc2c(C)ccc3nsnc23)cc(OCC)c1OCC | 27.9% |
| CCOCCCNC(=O)C(NC(=O)c1ccccc1O)c1ccccc1 (stereo not given) | 39.4% |
| CCN(CC)c1ccc(/C=N/Nc2nc(C)cc(=O)[nH]2)cc1 | 28.2% |
| Cc1nc2sc(C(=O)c3ccccc3)c(N)c2c2c1CCCC2 | 30.6% |
| CN(C)c1ccnc2sc(C(=O)c3ccccc3)c(N)c12 | 33.9% |
| COc1cc2ccccc2cc1C(=O)Nc1ccncc1 | 39.2% |
| O=C(NNC(=S)NC1CC2CCC1C2)c1ccc(Cl)cc1 (stereo not given) | 7.17% |
| COCCCNc1nc2ccccc2nc1NS(=O)(=O)c1ccc(F)cc1 | 29% |
| CCOc1ccc2[nH]c(=O)c(CN(Cc3nnnn3CCc3ccccc3)CC3CCCO3)cc2c1 (stereo not given) | 12.7% |
| COC(=O)C1=CN(C)C=C(C(=O)OC)C1c1ccc(Cl)cc1Cl | 20% |
